High-throughput results (PubChem BioAssay)
A selection: hits, their analogues and other compounds. The true share with any hit is near 7.5%.
Rab9 promoter act – Rab9 promoter activation. Huh7 Rab9 promoter-luciferase reporter, luminescence, 24 h. 320,000 tested, 2.8% active. Potency, µM (series often up to 9.22 µM), most hits filed as activators. AID 485297; also: nearly all actives have a fitted effect of over 60% in size
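Huh7 cells stably carrying Rab9 promoter–luciferase reporter, plated 1500 cells/well, compound added after 2 h and incubated 24 h at 37 °C; luciferase luminescence then read after 10 min with detection reagent.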
NPC1 promoter act – NPC1 promoter activation | Potency, µM (top dose mostly 9.22 µM), most hits filed as activators | 320,000 tested, 2.4% active | Huh7 NPC1 promoter luciferase reporter, 24 h; also: nearly all actives have a fitted effect of over 60% in size
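Luciferase expression driven by the NPC1 promoter was measured in stably transfected Huh7 cells after a 24 h compound incubation, using a luciferase reagent and a luminescence read.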
FLuc counter – inhibits or activates purified firefly luciferase, miR-21 counter-screen. Potency, µM (doses to about 57.5 µM), actives largely listed as inhibitors. purified FLuc, Km substrates, luminescence inhibition. 360,000 tested, 6.9% active. P08659. AID 588342; also: nearly all actives have a fitted effect of over 55% in size
Target sequence (P08659 whole entry, looked up): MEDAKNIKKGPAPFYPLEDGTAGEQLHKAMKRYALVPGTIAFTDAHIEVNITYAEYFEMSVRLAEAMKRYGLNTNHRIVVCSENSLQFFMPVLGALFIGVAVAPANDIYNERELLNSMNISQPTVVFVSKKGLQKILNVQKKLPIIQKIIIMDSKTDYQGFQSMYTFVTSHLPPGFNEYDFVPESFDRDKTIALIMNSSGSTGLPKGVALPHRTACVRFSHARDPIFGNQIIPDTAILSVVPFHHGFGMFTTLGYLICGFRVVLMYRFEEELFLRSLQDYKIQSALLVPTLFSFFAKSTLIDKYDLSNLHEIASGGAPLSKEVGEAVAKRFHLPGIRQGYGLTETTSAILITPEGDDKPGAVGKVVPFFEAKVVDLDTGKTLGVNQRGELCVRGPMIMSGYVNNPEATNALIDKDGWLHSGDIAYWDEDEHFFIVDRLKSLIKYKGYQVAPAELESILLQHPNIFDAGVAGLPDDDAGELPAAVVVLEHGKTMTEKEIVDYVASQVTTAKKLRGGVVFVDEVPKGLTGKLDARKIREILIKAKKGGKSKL
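Purified P. pyralis luciferase (10nM final) with 10uM D-luciferin and 10uM ATP (Km levels) in 50mM Tris acetate pH 7.5, 10mM Mg acetate, 0.01% Tween-20, 0.05% BSA; qHTS 6-point titration, ~60 µM downward; luminescence read.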
ELG1 genotoxic – induces genotoxicity in HEK293T cells with luciferase-tagged ELG1. AID 504466. HEK293T ELG1-luciferase reporter, luminescence, 16 h. Potency, µM (doses to about 46 µM), usual class: activators. 330,000 tested, 1.3% active; also: nearly all actives have a fitted effect of over 60% in size
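ELG1-luciferase HEK293T cells, 2,000/well; compound pinned in; 16 hr, 37 °C, 5% CO2; ONE-Glo, 30 min RT; luminescence on CCD imager.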
SMN2 splice up – SMN2 splice variant enhancement; Potency, µM (top dose mostly 46.1 µM), hits mostly activators; 210,000 tested, 2.8% active; HEK293 SMN2-luciferase splicing reporter, luminescence, 30-36 h; also: nearly all actives have a fitted effect of over 55% in size
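qHTS luciferase splicing reporter: luminescence rises when SMN2 exon 7 is included in transfected HEK293 cells. Compound exposure lasted 30-36 h at 37C, with 4.5 mM final sodium butyrate as control, followed by a ONE-Glo read.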
Large screens that a line does not name were inactive. Calls follow the shape of the dose curve; as a rule, active = well fitted curve in the direction sought with a large enough effect; inconclusive = small, poorly fitted or top-dose-only effect, or another doubt; inactive = no such curve, though single readings can be large; an effect the other way counts as inactive or inconclusive.

O=C(COc1cc(Cl)c(Cl)cc1Cl)Nc1ccc([N+](=O)[O-])cc1Cl	none (no result: SMN2 splice up)
Cc1ccc(Cn2nnc(C(=O)Nc3ccc(F)c(F)c3)c2N)cc1	none (no result: Rab9 promoter act, NPC1 promoter act, ELG1 genotoxic)
FC(F)Oc1ccccc1/C=N/Nc1nc2ccccc2o1	Rab9 promoter act 3.98µM, NPC1 promoter act inconclusive, FLuc counter inconclusive (no result: SMN2 splice up)
COC(=O)c1cc2c(ccn2-c2ccc(F)cc2)n1CC(=O)N1CCN(C(=O)c2ccco2)CC1	none
COC(=O)c1c(NC(=O)c2ccco2)sc(C(=O)Nc2ccc(F)cc2)c1C	Rab9 promoter act 1.6µM, NPC1 promoter act 1.6µM, ELG1 genotoxic inconclusive, SMN2 splice up inconclusive
COc1ccc(-c2nc3sc(CCNC(=O)Cc4ccc(Cl)cc4)c(C)n3n2)cc1	none (no result: Rab9 promoter act, NPC1 promoter act, ELG1 genotoxic, SMN2 splice up)
Cn1c(O)c(N=NC(=O)c2ccco2)c2ccccc21	Rab9 promoter act 2.2µM, NPC1 promoter act 4µM, FLuc counter 4.8µM, ELG1 genotoxic inconclusive, SMN2 splice up 10µM
Nc1nc(CSc2ncn(-c3ccccc3)n2)cs1	Rab9 promoter act 1.3µM, NPC1 promoter act 2µM, FLuc counter 11µM, ELG1 genotoxic inconclusive, SMN2 splice up 16µM
COc1ccccc1/C=C(\C#N)C(=O)c1cccn1C	FLuc counter 11µM (no result: SMN2 splice up)
Cc1ccc(N2CC(C(=O)OCc3nc(N)nc(Nc4ccccc4C)n3)CC2=O)cc1 (configuration not stated)	none (no result: SMN2 splice up)
CCOc1ccccc1-n1c(SCC(=O)Nc2ccccc2C(=O)O)nc2ccccc2c1=O	Rab9 promoter act inconclusive, NPC1 promoter act inconclusive, FLuc counter 12µM (no result: SMN2 splice up)
Cc1ccc(-c2noc(CCCc3ccccc3)n2)cc1	FLuc counter 24µM
O=C(C1CCCO1)N1CCN(c2c3c(nc4cc(-c5ccc(F)cc5)nn24)CCC3)CC1 (configuration not stated)	FLuc counter 4.78µM
COCc1[nH][nH]c(=O)c1C=Nc1ccc(OC(F)(F)F)cc1	none
COc1cccc(-c2nnc(-c3ccc(C(F)(F)F)cc3)o2)c1	Rab9 promoter act inconclusive, NPC1 promoter act inconclusive, FLuc counter inconclusive, ELG1 genotoxic inconclusive, SMN2 splice up 22.4µM
Cc1ccc(C(=O)Nc2ncn[nH]2)cc1	FLuc counter inconclusive (no result: SMN2 splice up)
COC(=O)C1CCN(C(=O)CSc2nc3nc(C)cc(C)n3n2)CC1	none (no result: SMN2 splice up)
N#Cc1ccccc1NC(=O)COC(=O)c1ccc(F)cc1F	none (no result: SMN2 splice up)
CCc1noc(C)c1C(=O)Nc1cc(S(=O)(=O)N2CCOCC2)ccc1OC(C)C	none (no result: SMN2 splice up)
Cc1ccc(C(=O)NC(Cc2ccc(C(C)(C)C)cc2)C(=O)O)cc1 (configuration not stated)	none (no result: Rab9 promoter act, NPC1 promoter act, FLuc counter, SMN2 splice up)
CC(C)(C)C1CCc2c(sc(NC(=O)c3ccncc3)c2C(N)=O)C1 (configuration not stated)	FLuc counter 2.7µM
O=C(COc1ccccc1)NNC1=NS(=O)(=O)c2ccccc21	FLuc counter 23.9µM
CCOC(=O)C1CCN(S(=O)(=O)c2ccc(NC(=O)c3ccco3)cc2)CC1	none (no result: SMN2 splice up)
C=CCN1C(=O)S/C(=C/c2ccsc2)C1=O	FLuc counter 19µM, ELG1 genotoxic inconclusive
Cc1cc(=O)oc2c(C)c(OC(C)C(=O)NCCCN3CCOCC3)ccc12 (configuration not stated)	none (no result: SMN2 splice up)
O=C(/C=C\c1ccccc1OC(=O)c1ccccc1F)c1cc2ccccc2o1	Rab9 promoter act inconclusive, NPC1 promoter act inconclusive, FLuc counter 2.13µM, ELG1 genotoxic 16.4µM
COc1ccc2cnn(-c3ccc(OC(F)(F)Cl)cc3)c(=O)c2c1OC	none (no result: SMN2 splice up)
CCN(/C=N/c1sc2c(c1C#N)CCCCC2)CC	Rab9 promoter act 3.2µM, NPC1 promoter act 2.5µM, FLuc counter 4.8µM, ELG1 genotoxic inconclusive, SMN2 splice up 11µM
CCN(CC)C(=O)c1cc(Cl)ccc1NC(=O)c1ccco1	none (no result: SMN2 splice up)
COc1ccccc1C(=O)Nc1ccc(NC(=O)c2ccco2)cn1	Rab9 promoter act inconclusive, NPC1 promoter act inconclusive, FLuc counter 6.01µM, ELG1 genotoxic inconclusive (no result: SMN2 splice up)
Cc1ccc(NC(=O)NCc2nc3ccccc3n2C)cc1	none (no result: SMN2 splice up)
CCOC(=O)C1CCN(c2nc3ccccc3nc2C(C#N)C(=O)NCCc2ccccc2)CC1 (configuration not stated)	NPC1 promoter act inconclusive, FLuc counter 19µM
CS/C(N)=N/N=C/c1ccc2c(c1)OCO2	Rab9 promoter act 2.82µM, NPC1 promoter act inconclusive, FLuc counter 8.49µM, ELG1 genotoxic inconclusive (no result: SMN2 splice up)
N#C/C(=C\c1ccccc1)c1ccccn1	Rab9 promoter act inconclusive, NPC1 promoter act inconclusive, FLuc counter 19µM, ELG1 genotoxic inconclusive
Cc1ccccc1CSc1ncc(Cl)c(C(=O)NCc2ccccc2)n1	none (no result: Rab9 promoter act, NPC1 promoter act, ELG1 genotoxic)
O=S(=O)(Nc1cccc(-c2cn3c(n2)SCC3)c1)c1cccs1	none
Cc1ccc(NCc2nc3ccccc3n2C)cc1C	Rab9 promoter act 2.8µM, NPC1 promoter act 3.5µM, FLuc counter 4.8µM, ELG1 genotoxic inconclusive (no result: SMN2 splice up)
Nc1nonc1-c1noc(COc2ccccc2Cl)n1	Rab9 promoter act 1.12µM, NPC1 promoter act 1.41µM, FLuc counter 4.78µM, ELG1 genotoxic 5.17µM, SMN2 splice up 11.2µM
c1cnc(SCCCOc2ccc3ccccc3c2)nc1	Rab9 promoter act inconclusive, NPC1 promoter act inconclusive, FLuc counter 17µM, ELG1 genotoxic 21µM
Cc1nc(NCCc2ccccc2)sc1C(=O)O	NPC1 promoter act inconclusive, FLuc counter 17µM (no result: SMN2 splice up)
NC(=S)Cc1nc(-c2ccc(Cl)cc2)cs1	FLuc counter inconclusive
CN(Cc1ccco1)c1ncnc2ccc(-c3cccnc3)cc12	none (no result: ELG1 genotoxic)
CN(C)CCCNS(=O)(=O)c1cc(Cl)ccc1Cl	ELG1 genotoxic 18µM
CC(C)(C)c1ccc(C(=O)Nc2ncn[nH]2)cc1	Rab9 promoter act 2.5µM, NPC1 promoter act 2.2µM, FLuc counter 9.5µM, ELG1 genotoxic inconclusive, SMN2 splice up 10µM
COc1ccc(CCNC(=O)c2sc3cc(C)ccc3c2Cl)cc1	none
Cc1ccc(NC(=O)c2sc(N)nc2C)cc1	Rab9 promoter act 2.24µM, NPC1 promoter act 2.51µM, FLuc counter 21.3µM, ELG1 genotoxic 20.6µM (no result: SMN2 splice up)
CC1(C)CC(NCCC(c2ccccc2)c2ccco2)CCO1 (configuration not stated)	none (no result: SMN2 splice up)
O=C(O)c1cccc(N/N=C(\N=Nc2ccccc2)c2ccccc2)c1	Rab9 promoter act inconclusive, NPC1 promoter act inconclusive, FLuc counter 17µM, ELG1 genotoxic inconclusive (no result: SMN2 splice up)
Nc1nc(-c2cccc([N+](=O)[O-])c2)cc(-c2cc(-c3cccc([N+](=O)[O-])c3)nc(N)n2)n1	none (no result: Rab9 promoter act, NPC1 promoter act, FLuc counter, ELG1 genotoxic)
C/C(=N\OC(=O)c1ccc(C)cc1)c1c(C)nc2cc(C)ccn12	none
CC1CCCCN1Cc1c(O)ccc2c(=O)c(-c3nc4ccccc4s3)coc12 (configuration not stated)	FLuc counter 21µM (no result: SMN2 splice up)
CCS(=O)(=O)c1ccc2oc(Nc3ccc(OC)cc3)nc2c1	FLuc counter inconclusive
Cc1cnc(C(=O)Nc2ccc3c(c2)CCC3)cn1	Rab9 promoter act 0.5µM, NPC1 promoter act inconclusive, FLuc counter 2.4µM, ELG1 genotoxic inconclusive, SMN2 splice up 11µM
CC(=Nc1ccccc1)c1sc2ccccc2c1O	Rab9 promoter act inconclusive, FLuc counter 1.5µM, ELG1 genotoxic 2.9µM, SMN2 splice up 11µM
COc1ccc2[nH]c(C(=O)N3CCN(Cc4ccccc4)CC3)cc2c1OC	FLuc counter 15.1µM (no result: SMN2 splice up)
CCCn1cnc2c(sc3nc4c(cc32)CSC(C)(C)C4)c1=O	Rab9 promoter act 1.6µM, NPC1 promoter act 2.8µM, FLuc counter inconclusive, ELG1 genotoxic 4.6µM, SMN2 splice up 13µM
Cc1ccc(/C=C2\SC(=S)N(CCC(=O)NNC(=O)c3cccc(O)c3)C2=O)cc1	FLuc counter inconclusive (no result: SMN2 splice up)
